Compound activity (PubChem)
MITF TRPM1 inh = inhibitors of MITF-driven TRPM1 promoter in melanoma cells; inhibition, % at 12.5 µM; actives 0.83% (n = 330,000); SK-MEL-5 TRPM1 promoter luciferase, 24 h; AID 488899;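 active = mean inhibition across replicates of 60% or more, whatever share of single replicates reaches that level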
HIF-2a inh = HIF-2a inhibition; 786-0 RCC cells HIF-2a reporter, luciferase luminescence, overnight; inhibition, % at 18.8 µM; actives 0.72% (n = 360,000); AID 624352;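 active = inhibition of the luminescence signal of 40% or more relative to plate controls, in a single-dose primary screen at 18.75 µM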
Peg3 promoter = Peg3 promoter activity inhibition; HeLa PEG-Prom luciferase reporter, luminescence, overnight; inhibition, % at 20 µM; actives 1.7% (n = 360,000); AID 588405;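 active = inhibition of at least 50% at 20 µM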
CHOP inh = blocks CHOP induction under ER stress; CHO-K1 CHOP-promoter luciferase, tunicamycin-induced, 15-18 h; inhibition, % at 10 µM; actives 3.8% (n = 220,000); AID 2732;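 active = compounds that reduced the stress-induced luciferase reporter signal by more than about 70% of percent inhibition, limit read from the data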;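 also: 0% = tunicamycin plus vehicle and 100% = wells without tunicamycin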
CF NFkB block = cystic fibrosis NF-kB activation inhibition. KKLEB NF-kB-GFP reporter, PAF-induced, GFP fluorescence overnight. inhibition, % at 5 µM. actives 0.86% (n = 360,000). AID 588850;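 active = at least 50% inhibition at 5 µM, scaled per plate between neutral and stimulator controls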;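 also: PAF is a Pseudomonas aeruginosa culture filtrate used as stimulus; plate controls were PAF-stimulated DMSO wells for no effect and unstimulated DMSO wells for full effect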
KKLEB tox = reduces viability of KKLEB cystic fibrosis airway cells. actives 0.36% (n = 360,000). activity change (cytotoxicity), % at 5 µM. AID 602141. KKLEB CF airway cells viability, ATPlite luminescence, overnight; active compounds read low; cells stimulated with P. aeruginosa culture filtrate;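 active = corrected activity change at or below -50% at 5 µM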
Numbers without * were called inactive; . = not tested or not shown. Most compounds without a hit are left out; they make up all but 4.3% or so of the library.

SMILES	MITF TRPM1 inh	HIF-2a inh	Peg3 promoter	CHOP inh	CF NFkB block	KKLEB tox
O=C(Cn1ccc(NC(=O)OCc2ccccc2)nc1=O)NCCc1c[nH]c2ccccc12	4	18	8	.	-2	18
COc1cc(CNCCc2c[nH]c3ccccc23)ccc1OCc1ccc(F)cc1	6	3	112*	88*	9	-18
COc1ccc(C(=O)NNC(=O)c2ccc(C(C)(C)C)cc2)cc1	-9	5	-1	84*	1	3
c1ccc2c(c1)oc1c(Nc3ccc(CN4CCOCC4)cc3)ncnc12	-17	-177	79*	18	-26	-13
C=CCn1c(SCC(=O)c2[nH]c(C)c(C(=O)OCC)c2C)nc2scc(-c3ccc(OC)cc3)c2c1=O	82*	19	54*	65	32	-37
COc1cccc(NC(=O)CN(C)S(=O)(=O)c2ccc3[nH]c(=O)oc3c2)c1	-2	-4	22	.	3	-6
CCCCNc1c(-c2ccc(OC)c(SC3CCCCC3)c2)nc2ccc(C)cn12	7	-50	98*	.	22	-6
CSc1nc(N)c2ncn([C@@H]3O[C@H](COP(=O)(O)OP(=O)(O)O)[C@H](O)C3O)c2n1 (stereo partly specified)	.	.	.	10	.	.
Cn1c(=O)c2c(nc(C3CC4C5CCC(C5)C4C3)n2C)n(C)c1=O (stereo unspecified)	-4	-6	8	.	-5	7
COc1ccc(/C=C2/SC(=S)N(CCCC(=O)Nc3ccc(O)cc3)C2=O)cc1OC	5	42*	26	.	9	-13
COc1ccccc1CN1CC(C(=O)N2CCC(C(=O)c3ccccc3)CC2)CCC1=O (stereo unspecified)	-39	-134	-103	.	-7	-1
CC(C)OC(=O)c1ccc(NCc2cc(O)ccc2O)cc1	16	35	46	.	72*	-9
Cc1ccc2nc(-c3ccccn3)cc(C(=O)NC3CCN(C)CC3)c2c1	.	.	.	-9	.	.
COc1cc(/C=C/C(=O)Nc2nnc(CC(C)C)s2)cc(OC)c1OC	8	4	13	90*	-16	3
O=C(CSc1nnnn1-c1ccc(F)cc1)Nc1nc2ccccc2s1	-3	-14	19	70*	15	-15
CCCNC(=O)NC(=O)COC(=O)c1oc2ccc(OCC)cc2c1C	-2	2	-24	72*	25	-5
C/C(N=Nc1nc2ccccc2s1)=N\Nc1ccccc1O	25	-18	36	54	47	-37
O=C(CCS(=O)(=O)c1ccccc1)Nc1nc2c(s1)COc1ccccc1-2	1	-43	92*	12	8	4
Cc1ccccc1Oc1ncnc(N)c1[N+](=O)[O-]	5	15	5	7	-3	-4
c1ccc2c(c1)oc1c(NCCN3CCOCC3)ncnc12	-4	-6	5	-2	9	-5
CCC1CO/C(=C(\C(Cl)=C(Cl)Cl)[N+](=O)[O-])N1 (stereo unspecified)	1	5	11	79*	-11	-3
CCCCNc1nccnc1-c1cccc(C=O)c1	.	3	9	.	-16	3
O=C(C(c1ccccc1)c1ccccc1)N1CCN(Cc2ccc(Br)cc2)CC1	-4	28	15	81*	-6	-4
CCN1C(=O)[C@H]2[C@@H](c3ccc(-c4ccc(F)cc4)cc3)N3CCCC[C@@]3(C(=O)OC)[C@H]2C1=O	-8	4	18	.	20	-18
O=c1c(C=Nc2ccc(Cl)cc2)c[nH]n1-c1cccc(Cl)n1	0	-2	19	83*	-30	12
SMILES	MITF TRPM1 inh	HIF-2a inh	Peg3 promoter	CHOP inh	CF NFkB block	KKLEB tox
CCOC(=O)c1ccc(N2C(=O)C(CC(N)=O)N(CCc3ccc(OC)c(OC)c3)C2=S)cc1 (stereo unspecified)	6	8	-3	17	-8	-12
Cc1c(NC(=O)COC(=O)C2=COCCO2)cccc1[N+](=O)[O-]	-6	13	-10	.	2	12
CCc1ccc(-c2nc(CSCC(=O)N3CCN(c4ncccn4)CC3)c(C)o2)cc1	30	39	18	90*	-32	-8
Cc1nn(Cc2ccc(Cl)cc2)c(=O)n1N(C)c1ncc(C(F)(F)F)cc1Cl	-9	-2	12	81*	13	-13
Cc1ccc2[nH]c(=O)c(C(c3nnnn3Cc3ccccc3)N3CCc4ccccc43)cc2c1 (stereo unspecified)	-1	13	14	70*	3	-2
CC1(c2ccc(Cl)cc2)NC(=O)N(CN2CCOCC2)C1=O (stereo unspecified)	17	-1	1	.	6	-12
CCOC(=O)C1=CN(Cc2cccc(F)c2)S(=O)(=O)N(CC)C1c1ccc(F)c(Cl)c1 (stereo unspecified)	32	13	24	.	9	-6
CCC(C)NS(=O)(=O)c1ccc(NC(=O)C(Sc2ccccc2)c2ccccc2)cc1 (stereo unspecified)	7	16	46	9	-2	18
N#Cc1nc(NCC(F)F)nc(Nc2cc(F)cc(F)c2)n1	75*	8	107*	.	73*	20
CCc1c(C)c(C#N)c2nc3ccccc3n2c1Cl	.	.	.	110*	.	.
O=C(CNC(=O)c1ccccc1F)NCCN1C(=O)S/C(=C\c2ccc3c(c2)OCO3)C1=O	-13	14	-48	.	-12	-2
C[C@@H]1CN([C@@H](C)CO)S(=O)(=O)c2ccc(Br)cc2O[C@H]1CN(C)C(=O)Nc1ccc(C(F)(F)F)cc1	.	-13	53*	.	-13	-25
CC(C)(C)OC(=O)[C@H](Cc1ccccc1)NC(=O)c1nc[nH]c1C(=O)N[C@@H](Cc1ccccc1)C(=O)OC(C)(C)C	13	27	25	31	27	-24
CCOc1cc(/C=N/NC(=O)c2ccncc2)ccc1OC(=O)c1ccc([N+](=O)[O-])cc1	11	12	12	81*	-10	0
O=C(Nc1cccc(Cl)c1)c1csc([C@@H]2C[C@H](O)[C@@H](CO)O2)n1	.	-69	-46	.	3	0
CCOC(=O)c1sc(NC(=O)CSc2ccccn2)c(C#N)c1C	7	8	13	79*	40	-47
Cc1ccc(S(=O)(=O)N/N=C/c2ccc(OS(=O)(=O)c3ccc(C)c([N+](=O)[O-])c3)cc2)cc1	9	10	6	80*	12	-7
COc1cc(/C=C2\SC(=S)N(Nc3ccccc3)C2=O)cc(OC)c1OC	6	0	-6	38	-5	5
CCOc1ccc(NC(=O)CSc2nc(C3CC3)nc3ccccc23)cc1	7	19	25	96*	24	-18
Cc1cc2c(cc1S(=O)(=O)N1CCN(c3cccc(C)c3C)CC1)OCCN2C	2	15	20	.	23	0
OC1(c2cccc(C(F)(F)F)c2)CCN(c2ncnc3c2[nH]c2ccccc23)CC1	22	16	36	71*	-11	-11
Cc1ccc(-c2c[n+](Cc3ccc(Cl)c(Cl)c3)c3n2CCC3)cc1	72*	26	20	-12	8	-12
COc1ccc(C(c2c(O)nc[nH]c2=O)c2c(O)nc[nH]c2=O)cc1	.	.	.	-4	.	.
